Experimental data published in PubChem BioAssay (Tox21).
A number with no mark means an inactive call. Results filed as inconclusive are left out. Entries that show only a call come without a potency. The source made the active and inactive calls. Unless noted, calls come from the whole dose curve; as a rule, active = well fitted curve in the direction sought with a large enough effect in the repeat runs; inconclusive = weak or mixed curves; inactive = no such curve, though single readings can be large; an effect the other way counts as inactive or inconclusive.

Key:
[1] = qHTS assay to test for compound auto fluorescence at 535 nm (green) in HEK293 cells (AID 720680)
[2] = qHTS assay to test for compound auto fluorescence at 460 nm (blue) in HEK293 cell free culture (AID 720681)
In short: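 Compounds were added to cell-free DMEM with 10% FBS and fluorescence read directly. The blue channel used 405 nm excitation and 460 nm emission, with triamterene as the reference fluorophore.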

[3] = qHTS assay to test for compound auto fluorescence at 535 nm (green) in HEK293 cell free culture (AID 720682)
In short: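 DMEM + 10% FBS, cell-free; cpd or DMSO pinned in; Ex485/Em535 read; output as fluorescein-equivalent signal.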

[4] = qHTS assay to test for compound auto fluorescence at 590 nm (red) in HEK293 cell free culture (AID 720683)
In short: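 Cell-free wells of DMEM with 10% FBS received compound, and intrinsic fluorescence was read at excitation/emission 540/590 nm. Values expressed as equivalence to Rose Bengal sodium.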

[5] = qHTS assay to test for compound auto fluorescence at 590 nm (red) in HepG2 cell free culture (AID 720684)
In short: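 Auto fluorescence equivalency versus Rose Bengal sodium, red channel Ex/Em 540/590 nm; compounds in cell-free MEM/10% FBS; DMSO vehicle control.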

[6] = qHTS assay to test for compound auto fluorescence at 460 nm (blue) in HepG2 cell free culture (AID 720685)
In short: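 Cell-free plates of MEM plus 10% FBS received 23 nL compound or DMSO vehicle; blue-channel (405/460 nm) intensity scored against triamterene as reference fluorophore.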

[7] = qHTS assay to test for compound auto fluorescence at 535 nm (green) in HepG2 cell free culture (AID 720686)
[8] = qHTS assay to test for compound auto fluorescence at 460 nm (blue) in HepG2 cells (AID 720687)
In short: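 HepG2 cells in MEM with 10% FBS, attached overnight at 37 C, were exposed to compound or DMSO for 1 hr at 37 C, 5% CO2. Blue fluorescence was read at 405/460 nm, with triamterene as reference fluorophore.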

[9] = qHTS assay for identifying genotoxic compounds that show differential cytotoxicity against isogenic chicken DT40 cell lines with known DNA damage response pathways - wild type cell line (AID 743012); note: nearly all actives have a fitted effect of over 60% in size; note: potency is the fitted concentration of half-maximal effect
In short: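 Luminescent ATP viability signal (CellTiter-Glo, 30 min RT) recorded after wild type DT40 cells were incubated with compounds for 40 h at 37 C/5% CO2.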

[10] = qHTS assay for identifying genotoxic compounds that show differential cytotoxicity against isogenic chicken DT40 cell lines with known DNA damage response pathways - Rad54/Ku70 mutant cell line (AID 743015); note: nearly all actives have a fitted effect of over 60% in size; note: potency is the fitted concentration of half-maximal effect
[11] = qHTS assay to identify small molecule antagonists of the androgen receptor (AR) signaling pathway - cell viability counter screen (AID 743033; note: nearly all actives have a fitted effect of over 45% in size)
[12] = qHTS assay to identify small molecule antagonists of the androgen receptor (AR) signaling pathway using the MDA cell line - cell viability counter screen (AID 743041; note: nearly all actives have a fitted effect of over 45% in size)
In short: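 Compound exposure lasted 16 h at 37C in MDA-kb2 AR-luc cells stimulated with R1881. Protease-based CellTiter-Fluor reagent was applied for the final 30 min and fluorescence measured.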

[13] = qHTS assay to identify small molecule antagonists of the glucocorticoid receptor (GR) signaling pathway - cell viability counter screen (AID 720693); note: nearly all actives have a fitted effect of over 55% in size
[14] = qHTS assay for identifying genotoxic compounds that show differential cytotoxicity against isogenic chicken DT40 cell lines with known DNA damage response pathways - Rev3 mutant cell line (AID 743014); note: nearly all actives have a fitted effect of over 55% in size
[15] = molecular target: Androgen receptor (Homo sapiens) (UniProt P10275); experiment: qHTS assay to identify small molecule antagonists of the androgen receptor (AR) signaling pathway (AID 743035; active = well fitted inhibition curve with a large enough effect in the signal ratio in the repeat runs, not every such curve was filed as active; the % refers to the signal ratio)
In short: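 Quantitative HTS of the Tox21 10K library used HEK293 AR-UAS-bla cells stimulated with R1881 alongside compound for 16 h at 37C, followed by beta-lactamase FRET detection (LiveBLAzer B/G, 2 h, RT).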

[16] = molecular target: Androgen receptor (Homo sapiens) (UniProt P10275); experiment: qHTS assay to identify small molecule agonists of the androgen receptor (AR) signaling pathway (AID 743036; active = well fitted activation curve with a large enough effect in the signal ratio in the repeat runs, with a control signal flat, not every such curve was filed as active; the % refers to the signal ratio)
In short: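 Screening used 2,000 AR-bla HEK293 cells per well, treated 16 h at 37C with test compounds in DMSO alongside positive and DMSO-only controls; beta-lactamase activity was then read by LiveBLAzer B/G FRET fluorescence after 2 h at room temperature.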

[17] = molecular target: Androgen receptor (Homo sapiens) (UniProt P10275); experiment: qHTS assay to identify small molecule agonists of the androgen receptor (AR) signaling pathway using the MDA cell line (AID 743040; note: nearly all actives have a fitted effect of over 20% in size)
In short: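 Testing was done with the MDA-kb2 AR-luc line, a human breast carcinoma stably transfected with MMTV-luciferase containing AR and GR response elements. Cells were exposed 16 h at 37C before ONE-Glo luminescence detection.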

[18] = molecular target: Androgen receptor (Homo sapiens) (UniProt P10275); experiment: qHTS assay to identify small molecule antagonists of the androgen receptor (AR) signaling pathway using the MDA cell line (AID 743042; note: nearly all actives have a fitted effect of over 55% in size)
In short: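 MDA-kb2 breast carcinoma cells carrying MMTV-luciferase (AR/GR responsive) were co-treated with compounds and the agonist R1881 for 16 h at 37C. Inhibition read as ONE-Glo luminescence; CellTiter-Fluor fluorescence measured in parallel for cytotoxicity.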

[19] = molecular target: Glucocorticoid receptor (Homo sapiens) (UniProt P04150); experiment: qHTS assay to identify small molecule agonists of the glucocorticoid receptor (GR) signaling pathway (AID 720691; active = well fitted activation curve with a large enough effect in the signal ratio in the repeat runs, not every such curve was filed as active; the % refers to the signal ratio)
In short: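 Cells: GR-bla HeLa, endogenous GR with stably integrated GRE-beta-lactamase reporter. Treatment 18 h, 37 C, compounds delivered in DMSO. Detection via LiveBLAzer B/G FRET substrate, 2 h RT, fluorescence intensity.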

[20] = molecular target: Glucocorticoid receptor (Homo sapiens) (UniProt P04150); experiment: qHTS assay to identify small molecule antagonists of the glucocorticoid receptor (GR) signaling pathway (AID 720692; active = well fitted inhibition curve with a large enough effect in the signal ratio in the repeat runs, not every such curve was filed as active; the % refers to the signal ratio)
In short: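 Quantitative HTS in antagonist format: HeLa cells expressing endogenous GR and a stably integrated GRE-bla reporter, stimulated with 5 nM dexamethasone (final) alongside test compounds for 18 h.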

Androgen receptor (Homo sapiens), sequence (P10275 whole entry, looked up): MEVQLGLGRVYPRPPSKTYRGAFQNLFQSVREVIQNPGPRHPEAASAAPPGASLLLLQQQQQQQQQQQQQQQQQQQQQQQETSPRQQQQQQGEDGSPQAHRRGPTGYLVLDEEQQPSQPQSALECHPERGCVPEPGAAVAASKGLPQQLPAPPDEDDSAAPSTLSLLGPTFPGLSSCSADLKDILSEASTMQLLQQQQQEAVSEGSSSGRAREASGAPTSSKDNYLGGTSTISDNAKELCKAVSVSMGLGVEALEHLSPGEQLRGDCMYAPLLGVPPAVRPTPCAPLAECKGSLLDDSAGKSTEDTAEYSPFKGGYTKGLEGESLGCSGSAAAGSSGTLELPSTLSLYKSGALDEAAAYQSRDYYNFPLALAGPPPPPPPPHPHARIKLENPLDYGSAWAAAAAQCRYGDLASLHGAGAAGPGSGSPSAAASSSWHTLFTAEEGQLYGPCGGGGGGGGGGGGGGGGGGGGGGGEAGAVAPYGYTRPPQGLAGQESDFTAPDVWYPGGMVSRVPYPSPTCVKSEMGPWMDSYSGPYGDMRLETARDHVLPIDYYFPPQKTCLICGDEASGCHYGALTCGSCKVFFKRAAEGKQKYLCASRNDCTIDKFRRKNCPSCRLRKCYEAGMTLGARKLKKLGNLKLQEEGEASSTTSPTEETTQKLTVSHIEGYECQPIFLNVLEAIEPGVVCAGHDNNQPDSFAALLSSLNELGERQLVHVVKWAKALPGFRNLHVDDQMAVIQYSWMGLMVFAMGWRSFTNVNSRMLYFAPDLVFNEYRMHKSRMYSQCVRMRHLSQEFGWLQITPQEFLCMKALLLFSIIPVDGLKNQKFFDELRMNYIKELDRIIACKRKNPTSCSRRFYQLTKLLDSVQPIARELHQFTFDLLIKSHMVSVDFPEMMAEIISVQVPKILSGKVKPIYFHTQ
Glucocorticoid receptor (Homo sapiens), sequence (P04150 whole entry, looked up): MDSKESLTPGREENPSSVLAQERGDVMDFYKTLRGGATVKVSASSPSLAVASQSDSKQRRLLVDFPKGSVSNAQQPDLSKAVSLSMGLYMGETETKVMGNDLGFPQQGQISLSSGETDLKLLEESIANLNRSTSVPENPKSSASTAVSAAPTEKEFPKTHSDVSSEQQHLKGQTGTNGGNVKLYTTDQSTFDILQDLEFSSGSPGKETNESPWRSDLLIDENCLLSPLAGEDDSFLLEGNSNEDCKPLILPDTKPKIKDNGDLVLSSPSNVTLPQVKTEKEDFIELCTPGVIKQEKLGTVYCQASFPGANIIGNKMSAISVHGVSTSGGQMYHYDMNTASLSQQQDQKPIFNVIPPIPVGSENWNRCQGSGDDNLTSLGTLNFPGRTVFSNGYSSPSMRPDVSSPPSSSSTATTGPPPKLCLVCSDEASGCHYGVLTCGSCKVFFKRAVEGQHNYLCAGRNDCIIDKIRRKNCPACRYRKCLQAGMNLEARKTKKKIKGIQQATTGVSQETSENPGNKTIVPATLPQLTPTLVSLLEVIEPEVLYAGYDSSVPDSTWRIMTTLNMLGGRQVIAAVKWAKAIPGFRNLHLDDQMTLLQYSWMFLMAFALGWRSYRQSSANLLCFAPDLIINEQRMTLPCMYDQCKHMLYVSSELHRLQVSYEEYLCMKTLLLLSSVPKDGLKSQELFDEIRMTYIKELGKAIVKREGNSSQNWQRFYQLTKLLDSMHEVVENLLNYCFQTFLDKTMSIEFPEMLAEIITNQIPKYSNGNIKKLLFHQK

Structure (SMILES) | outcome [1] | Potency [2] | outcome [3] | outcome [4] | outcome [5] | Potency [6] | outcome [7] | Potency [8] | Potency [9] | Potency [10] | outcome [11] | Potency [12] | outcome [13] | Potency [14] | Potency [15] | outcome [16] | Potency [17] | outcome [18] | Potency [19] | Potency [20]
OC/C=C/c1ccccc1 | inactive | inactive | inactive | inactive | inactive | inactive | inactive | inactive | inactive | inactive | inactive | inactive |  |  |  |  |  |  |  | 
C=C(C)C(=O)NCCCN(C)C | inactive | inactive | inactive | inactive | inactive | inactive | inactive | inactive |  | inactive | inactive | inactive | inactive | inactive |  |  |  |  |  | 
C=CC(=O)OCCCCCC | inactive | inactive | inactive | inactive | inactive | inactive | inactive | inactive |  | inactive | inactive | inactive | inactive |  |  |  |  |  |  | 
C=CCOCC(O)CS(=O)(=O)O (stereo not drawn) | inactive | inactive | inactive | inactive | inactive | inactive | inactive | inactive | inactive | inactive | inactive | inactive |  | inactive |  |  |  |  |  | 
CCC(C)(C)C1CCC(OC)CC1 (stereo not drawn) | inactive | inactive | inactive | inactive | inactive | inactive | inactive | inactive | inactive | inactive | inactive | inactive | inactive |  |  |  |  |  |  | 
Cc1ccccc1Br | inactive | inactive | inactive | inactive | inactive | inactive | inactive | inactive |  | inactive | inactive | inactive |  | inactive |  |  |  |  |  | 
NC(=O)Nc1nc2ccccc2[nH]1 | inactive | inactive | inactive | inactive | inactive | inactive | inactive | inactive | inactive | inactive | inactive | inactive |  | inactive |  |  |  |  |  | 
CSc1nc(NC2CC2)nc(NC(C)(C)C)n1 | inactive | inactive | inactive | inactive | inactive | inactive | inactive | inactive | 54.5 µM (active) | 54.5 µM (active) | inactive | inactive | inactive |  |  |  |  |  |  | 
CN(C)C(=O)Nc1ccccc1 | inactive | inactive | inactive | inactive | inactive | inactive | inactive | inactive | inactive | inactive | inactive | inactive | inactive | inactive |  |  |  |  |  | 
C#CC(O)CCCCC (stereo not drawn) | inactive | inactive | inactive | inactive | inactive | inactive | inactive | inactive |  | inactive | inactive | inactive | inactive | inactive |  |  |  |  |  | 
CC(=O)CCc1ccc(O)cc1 | inactive | inactive | inactive | inactive | inactive | inactive | inactive | inactive |  | inactive | inactive | inactive | inactive | inactive |  |  |  |  |  | 
CC1(C)SC(C)(C)SC(C)(C)S1 | inactive | inactive | inactive | inactive | inactive | inactive | inactive | inactive | inactive |  | inactive | inactive | inactive | inactive | inactive | inactive | inactive | inactive |  | 
NC(=O)c1ncn([C@@H]2O[C@H](CO)[C@@H](O)[C@H]2O)c1N | inactive | inactive | inactive | inactive | inactive | inactive | inactive | inactive |  | inactive | inactive | inactive |  |  |  |  |  |  |  | 
CCN(CC)C(=O)c1ccc(O)c(OC)c1 | inactive | inactive | inactive | inactive | inactive | inactive |  | inactive | inactive | inactive | inactive | inactive | inactive | inactive |  |  |  |  | inactive | inactive
N[C@@H](CS)C(=O)O | inactive | inactive | inactive | inactive | inactive | inactive | inactive | inactive | inactive | inactive | inactive | inactive |  | inactive |  |  |  |  |  | 
Cc1ccccc1C(=O)O | inactive | inactive | inactive | inactive | inactive | inactive | inactive | inactive |  | inactive | inactive | inactive | inactive |  |  |  |  |  |  | 
CC(C)=CC(=O)O | inactive | inactive | inactive | inactive | inactive | inactive | inactive | inactive | inactive | inactive | inactive | inactive | inactive |  |  |  |  |  |  | 
CNc1ncnc2nc[nH]c12 | inactive | inactive | inactive | inactive | inactive | inactive | inactive | inactive | inactive | inactive | inactive | inactive | inactive | inactive |  |  |  |  |  | 
c1ccc(CCCc2ccccn2)cc1 | inactive | inactive | inactive | inactive | inactive | inactive | inactive | inactive |  | inactive | inactive | inactive |  | inactive |  |  |  |  |  | 
